From PubChem BioAssay AID1159580 (chemical genetic matrix, 2015)
“And” between values parts separate entries of the source, which are not always exact repeats. Equal values may be shown once. The whole screen tested about 5,500 compounds, of which about 2,000 (36%) were called active. Another 18% or so got no clear call; they are omitted. Rule as the data show it: active = normalized growth mostly below about 0.91 (no sharp cut-off); inconclusive = no clear call, values can overlap the other calls; inactive = mostly above about 0.92. Some of the results follow.

Assay: chemical genetic growth profiling, strain panel (AID 1159580);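 also: tested at 20 µM; growth read once vehicle control cultures reached saturation at 30 °C; 1 = growth at the plate median or of vehicle wells; lower values mean less growth of the strain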
Details: S. cerevisiae deletion strains, growth OD

Measured: normalized growth

CC(=O)O[C@@H]1CC2C(C)(CC[C@H](O)C2(C)C)C2CC[C@]3(C)C(=CC(=O)O[C@H]3c3ccoc3)C21C (stereo not given in full)
inactive: locus YAL013W, strain DEP1, active compounds read low 0.999 | locus YAL021C, strain ccr4, active compounds read low 0.995 | locus YAL026C, strain drs2, active compounds read low 1 | locus YAL030W, strain snc1, active compounds read low 0.998 | locus YBL061C, strain skt5, active compounds read low 1.02 | locus YBR009C, strain hhf1, active compounds read low 1.02 | locus YBR021W, strain FUR4, active compounds read low 0.868 | locus YBR023C, strain chs3, active compounds read low 1 | locus YBR171W, strain sec66, active compounds read low 1 | locus YBR229C, strain ROT2, active compounds read low 1 | locus YBR231C, strain swc5, active compounds read low 1 | locus YBR279W, strain paf1, active compounds read low 1 | locus YCL011C, strain gbp2, active compounds read low 0.995 | locus YCL016C, strain dcc1, active compounds read low 1 | locus YCL029C, strain bik1, active compounds read low 0.999 | locus YCL061C, strain MRC1, active compounds read low 0.999 | locus YCL069W, strain vba3, active compounds read low 1.02 | locus YCR088W, strain abp1, active compounds read low 1 | locus YDL005C, strain med2, active compounds read low 0.986 | locus YDL035C, strain GPR1, active compounds read low 1.02 | locus YDL040C, strain nat1, active compounds read low 1 | locus YDL074C, strain BRE1, active compounds read low 1.02 | locus YDL101C, strain DUN1, active compounds read low 1 | locus YDL134C, strain PPH21, active compounds read low 0.984 | locus YDL185W, strain tfp1, active compounds read low 1 | locus YDL192W, strain arf1, active compounds read low 1 | locus YDR001C, strain nth1, active compounds read low 1 | locus YDR069C, strain doa4, active compounds read low 1.02 | locus YDR101C, strain arx1, active compounds read low 0.994 | locus YDR137W, strain rgp1, active compounds read low 0.988 | locus YDR150W, strain NUM1, active compounds read low 1.01 | locus YDR159W, strain sac3, active compounds read low 1.01 | locus YDR162C, strain NBP2, active compounds read low 1 | locus YDR195W, strain ref2 0.992 | locus YDR297W, strain sur2, active compounds read low 1 | locus YDR318W, strain mcm21, active compounds read low 0.993 | locus YDR334W, strain swr1, active compounds read low 1 | locus YDR335W, strain msn5, active compounds read low 1.02 | locus YDR388W, active compounds read low 0.996 | locus YDR392W, strain spt3, active compounds read low 0.952 | locus YDR502C, strain sam2, active compounds read low 0.975 | locus YEL003W, strain gim4, active compounds read low 1.02 | locus YEL037C, strain rad23, active compounds read low 1.01 | locus YEL061C, strain CIN8 (second series), active compounds read low 1.01 | locus YEL061C, strain CIN8, active compounds read low 1 | locus YER015W, strain faa2, active compounds read low 1 | locus YER016W, strain bim1, active compounds read low 0.99 | locus YER110C, active compounds read low 0.987 | locus YER111C, strain swi4, active compounds read low 0.998 | locus YER155C, strain BEM2 (second series), active compounds read low 1 | locus YER155C, strain BEM2, active compounds read low 0.993 | locus YER167W, strain BCK2, active compounds read low 1.01 | locus YFR010W, strain ubp6, active compounds read low 1.01 | locus YGL078C, strain dbp3, active compounds read low 0.993 | locus YGL086W, strain mad1, active compounds read low 0.996 | locus YGL167C, strain pmr1, active compounds read low 0.999 | locus YGL173C, strain kem1, active compounds read low 1.01 | locus YGL227W, strain vid30, active compounds read low 0.994 | locus YGL240W, strain doc1, active compounds read low 0.99 | locus YGL248W, strain PDE1, active compounds read low 1 | locus YGL253W, strain hxk2, active compounds read low 0.997 | locus YGR078C, strain PAC10, active compounds read low 0.995 | locus YGR135W, strain pre9, active compounds read low 0.959 | locus YGR229C, strain SMI1, active compounds read low 0.971 | locus YGR252W, strain gcn5, active compounds read low 0.946 | locus YHR013C, strain ard1, active compounds read low 0.983 | locus YHR027C, strain rpn1, active compounds read low 1.02 | locus YHR030C, strain SLT2, active compounds read low 0.996 | locus YHR079C, strain IRE1 (second series), active compounds read low 0.986 | locus YHR079C, strain IRE1, active compounds read low 0.994 | locus YHR094C, strain hxt1, active compounds read low 0.984 | locus YHR129C, strain ARP1, active compounds read low 1.01 | locus YHR142W, strain chs7, active compounds read low 1 | locus YHR200W, strain rpn10, active compounds read low 0.995 | locus YIL066C, strain RNR3, active compounds read low 1.02 | locus YIL073C, strain SPO22, active compounds read low 1.02 | locus YIL125W, strain kgd1, active compounds read low 0.992 | locus YIR030C, strain dcg1, active compounds read low 0.993 | locus YJL092W, strain hpr5, active compounds read low 1.01 | locus YJL095W, strain BCK1 (second series), active compounds read low 1.01 | locus YJL095W, strain BCK1, active compounds read low 1 and 0.986 | locus YJL115W, strain asf1, active compounds read low 0.994 | locus YJL129C, strain trk1, active compounds read low 0.99 | locus YJL134W, strain LCB3, active compounds read low 1 | locus YJL154C, strain vps35, active compounds read low 0.996 | locus YJL164C, strain tpk1, active compounds read low 1 | locus YJL166W, strain qcr8, active compounds read low 1 | locus YJL168C, strain set2, active compounds read low 0.994 | locus YJL187C, strain SWE1 (second series), active compounds read low 1 | locus YJR043C, strain POL32, active compounds read low 1.05 | locus YJR066W, strain TOR1, active compounds read low 0.886 | locus YKL009W, strain mrt4, active compounds read low 0.985 | locus YKL068W, active compounds read low 0.997 | locus YKL085W, strain MDH1 (second series), active compounds read low 0.99 | locus YKL085W, strain MDH1, active compounds read low 0.99 | locus YKL160W, strain elf1, active compounds read low 0.991 | locus YKR001C, strain vps1, active compounds read low 0.978 | locus YKR026C, strain gcn3, active compounds read low 0.995 | locus YKR091W, strain srl3, active compounds read low 0.998 | locus YLL001W, strain dnm1, active compounds read low 0.993 | locus YLL026W, active compounds read low 0.989 | locus YLL041C, strain sdh2, active compounds read low 0.989 | locus YLR027C, strain aat2, active compounds read low 1.01 | locus YLR039C, strain RIC1, active compounds read low 1.05 | locus YLR058C, strain SHM2, active compounds read low 1 | locus YLR102C, strain apc9, active compounds read low 0.99 | locus YLR113W, strain HOG1, active compounds read low 1.04 | locus YLR221C, strain rsa3, active compounds read low 1 | locus YLR258W, strain gsy2, active compounds read low 1.01 | locus YLR262C, strain YPT6 (second series), active compounds read low 1.01 | locus YLR262C, strain YPT6, active compounds read low 1.03 | locus YLR268W, strain sec22, active compounds read low 0.988 | locus YLR320W, strain mms22, active compounds read low 0.992 | locus YLR342W, strain FKS1, active compounds read low 0.994 | locus YLR357W, strain rsc2, active compounds read low 0.984 | locus YLR370C, strain arc18, active compounds read low 0.998 | locus YLR371W, strain rom2, active compounds read low 1 | locus YLR384C, strain iki3, active compounds read low 0.978 | locus YLR418C, strain cdc73, active compounds read low 0.948 | locus YML016C, strain PPZ1, active compounds read low 1.01 | locus YML032C, strain rad52, active compounds read low 0.984 | locus YML120C, strain ndi1, active compounds read low 1 | locus YML124C, strain tub3, active compounds read low 0.985 | locus YMR058W, strain fet3, active compounds read low 1.01 | locus YMR078C, strain ctf18, active compounds read low 0.996 | locus YMR125W, strain sto1, active compounds read low 1.02 | locus YMR129W, active compounds read low 0.989 | locus YMR205C, strain PFK2, active compounds read low 0.995 | locus YMR223W, strain ubp8, active compounds read low 0.99 | locus YMR231W, strain pep5, active compounds read low 1 | locus YMR263W, strain SAP30, active compounds read low 0.998 | locus YMR307W, strain GAS1, active compounds read low 1.08 | locus YNL067W, strain RPL9B, active compounds read low 0.989 | locus YNL071W, strain lat1, active compounds read low 1.01 | locus YNL153C, strain GIM3, active compounds read low 1.01 | locus YNL183C, strain NPR1, active compounds read low 0.935 | locus YNL209W, strain ssb2, active compounds read low 0.994 | locus YNL233W, strain BNI4, active compounds read low 0.991 | locus YNL248C, strain rpa49, active compounds read low 0.975 | locus YNL250W, strain rad50, active compounds read low 0.989 | locus YNL271C, strain bni1, active compounds read low 1 | locus YNL298W, strain CLA4, active compounds read low 0.985 | locus YNL307C, strain MCK1, active compounds read low 0.98 | locus YNL322C, strain KRE1 (second series), active compounds read low 0.971 | locus YNL322C, strain KRE1, active compounds read low 1.01 | locus YNR049C, strain mso1, active compounds read low 0.993 | locus YNR052C, strain pop2, active compounds read low 0.991 | locus YOL012C, strain htz1 0.837 | locus YOL147C, strain pex11, active compounds read low 0.983 | locus YOR001W, strain rrp6, active compounds read low 1.01 | locus YOR061W, strain CKA2, active compounds read low 1 | locus YOR069W, strain VPS5, active compounds read low 1 | locus YOR070C, strain gyp1, active compounds read low 0.993 | locus YOR080W, strain dia2, active compounds read low 0.99 | locus YOR083W, strain WHI5, active compounds read low 0.988 | locus YOR106W, strain vam3, active compounds read low 1 | locus YOR136W, strain idh2, active compounds read low 0.989 | locus YOR144C, strain elg1, active compounds read low 0.991 | locus YOR184W, strain ser1, active compounds read low 0.992 | locus YOR231W, strain MKK1, active compounds read low 0.958 | locus YOR265W, strain rbl2, active compounds read low 1.02 | locus YOR270C, strain vph1, active compounds read low 0.965 | locus YOR290C, strain snf2, active compounds read low 0.993 | locus YOR316C, strain cot1, active compounds read low 0.989 | locus YPL051W, strain arl3, active compounds read low 0.974 | locus YPL078C, strain atp4, active compounds read low 0.988 | locus YPL106C, strain sse1, active compounds read low 0.996 | locus YPL240C, strain hsp82, active compounds read low 1 | locus YPL241C, strain CIN2, active compounds read low 1 | locus YPL256C, strain CLN2, active compounds read low 0.991 | locus YPR119W, strain clb2, active compounds read low 0.994 | locus YPR141C, strain kar3, active compounds read low 0.987 | locus YPR163C, strain tif3, active compounds read low 0.98 | locus YPR167C, strain met16, active compounds read low 0.979 | strain wtn01, active compounds read low 0.995
